# Laboratory results as given in the supplement of paper PMC8728848.
# The entries come from a sample that favours the strongest signals as a whole.
# B1: LSL-150 (Laetiporus sulphureus), Q7Z8V1 (protein)
# chain: MTDIYIPPEGLYFRLLGFASRQVIFARNSPSPDVGLSPVNDQATDQYFSLIYGTGEHAGLYAIKSKATGKVLFSRRPAEPYVGQIDGDGRYPDNWFKIEPGKTYLSKYFRLVQPSTGTALVSRTHLQPYFWNHPQTEVFDDQYFTFLFEDHHHHHH
# Tests used:
# Experiment in all cases: glycan array binding signal (z-score within array); higher = stronger binding
# Conditions in all cases: glycan notation: IUPAC condensed, linker removed
# [1] = target: Fuc(a1-2)Gal(b1-3)GalNAc(a1-3)[Fuc(a1-2)]Gal(b1-4)Glc
# Method in brief: (§1)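 Glycan array binding is given as a within-array Z-score, which can be read as non-binding when negative. The arrays, 3228 of them, came from the Consortium for Functional Glycomics database and were retained only where the protein sequence was available. Z-scores were averaged across arrays of the same protein sequence at different concentrations or buffers and across linkers.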
# [2] = target: Fuc(a1-2)Gal(b1-4)GlcNAc(b1-3)[Fuc(a1-3)[Gal(b1-4)]GlcNAc(b1-6)]Gal(b1-4)Glc
# Method in brief: as §1
# [3] = target: Fuc(a1-2)Gal(b1-4)[Fuc(a1-3)]GlcNAc(b1-3)[Neu5Ac(a2-6)Gal(b1-4)GlcNAc(b1-6)]Gal(b1-4)Glc
# Method in brief: as §1
# [4] = target: Fuc(a1-2)[Gal(a1-3)]Gal(b1-3)GlcNAc
# Method in brief: as §1
# [5] = target: Fuc(a1-2)[Gal(a1-3)]Gal(b1-4)GlcNAc(b1-6)GalNAc
# Method in brief: as §1
# [6] = target: Fuc(a1-2)[GalNAc(a1-3)]Gal(b1-3)GalNAc(b1-3)Gal(a1-4)Gal(b1-4)Glc
# Method in brief: as §1
# [7] = target: Gal(a1-3)Gal(b1-4)GlcNAc(b1-2)Man
# Method in brief: as §1
# [8] = target: Gal(b1-3)GlcNAc(b1-3)Gal(b1-4)GlcNAc
# Method in brief: as §1
# [9] = target: Gal(b1-4)GlcNAc(b1-3)Gal(b1-3)GalNAc
# Method in brief: as §1
# [10] = target: Gal(b1-4)GlcNAc(b1-3)Gal(b1-4)GlcNAc(b1-3)Gal(b1-4)GlcNAc(b1-2)Man(a1-3)[Gal(b1-4)GlcNAc(b1-3)Gal(b1-4)GlcNAc(b1-3)Gal(b1-4)GlcNAc(b1-2)Man(a1-6)]Man(b1-4)GlcNAc(b1-4)[Fuc(a1-6)]GlcNAc
# Method in brief: as §1
# [11] = target: Gal(b1-4)GlcNAc(b1-3)Gal(b1-4)GlcNAc(b1-3)Gal(b1-4)GlcNAc(b1-2)[Gal(b1-4)GlcNAc(b1-3)Gal(b1-4)GlcNAc(b1-3)Gal(b1-4)GlcNAc(b1-6)]Man(a1-6)[Gal(b1-4)GlcNAc(b1-3)Gal(b1-4)GlcNAc(b1-3)Gal(b1-4)GlcNAc(b1-2)Man(a1-3)]Man(b1-4)GlcNAc(b1-4)[Fuc(a1-6)]GlcNAc
# Method in brief: as §1
# [12] = target: Gal(b1-4)GlcNAc(b1-3)Gal(b1-4)GlcNAc(b1-3)Gal(b1-4)GlcNAc(b1-3)Gal(b1-4)GlcNAc(b1-2)Man(a1-3)[Gal(b1-4)GlcNAc(b1-3)Gal(b1-4)GlcNAc(b1-3)Gal(b1-4)GlcNAc(b1-3)Gal(b1-4)GlcNAc(b1-2)Man(a1-6)]Man(b1-4)GlcNAc(b1-4)GlcNAc
# Method in brief: as §1
# [13] = target: Gal(b1-4)GlcNAc(b1-3)Gal(b1-4)GlcNAc(b1-3)Gal(b1-4)GlcNAc(b1-3)Gal(b1-4)GlcNAc(b1-2)Man(a1-3)[Gal(b1-4)GlcNAc(b1-3)Gal(b1-4)GlcNAc(b1-3)Gal(b1-4)GlcNAc(b1-3)Gal(b1-4)GlcNAc(b1-2)Man(a1-6)]Man(b1-4)GlcNAc(b1-4)[Fuc(a1-6)]GlcNAc
# Method in brief: as §1
# [14] = target: Gal(b1-4)GlcNAc(b1-3)Gal(b1-4)GlcNAc(b1-3)Gal(b1-4)GlcNAc(b1-3)Gal(b1-4)GlcNAc(b1-2)[Gal(b1-4)GlcNAc(b1-3)Gal(b1-4)GlcNAc(b1-3)Gal(b1-4)GlcNAc(b1-3)Gal(b1-4)GlcNAc(b1-6)]Man(a1-6)[Gal(b1-4)GlcNAc(b1-3)Gal(b1-4)GlcNAc(b1-3)Gal(b1-4)GlcNAc(b1-3)Gal(b1-4)GlcNAc(b1-2)Man(a1-3)]Man(b1-4)GlcNAc(b1-4)[Fuc(a1-6)]GlcNAc
# Method in brief: as §1
# [15] = target: Gal(b1-4)GlcNAc(b1-3)Gal(b1-4)GlcNAc(b1-3)Gal(b1-4)GlcNAc(b1-3)Gal(b1-4)GlcNAc(b1-3)Gal(b1-4)GlcNAc(b1-2)Man(a1-3)[Gal(b1-4)GlcNAc(b1-3)Gal(b1-4)GlcNAc(b1-3)Gal(b1-4)GlcNAc(b1-3)Gal(b1-4)GlcNAc(b1-3)Gal(b1-4)GlcNAc(b1-2)Man(a1-6)]Man(b1-4)GlcNAc(b1-4)GlcNAc
# Method in brief: as §1
# [16] = target: Gal(b1-4)GlcNAc(b1-3)Gal(b1-4)GlcNAc(b1-3)Gal(b1-4)GlcNAc(b1-3)Gal(b1-4)GlcNAc(b1-3)Gal(b1-4)GlcNAc(b1-2)Man(a1-3)[Gal(b1-4)GlcNAc(b1-3)Gal(b1-4)GlcNAc(b1-3)Gal(b1-4)GlcNAc(b1-3)Gal(b1-4)GlcNAc(b1-3)Gal(b1-4)GlcNAc(b1-2)Man(a1-6)]Man(b1-4)GlcNAc(b1-4)[Fuc(a1-6)]GlcNAc
# Method in brief: as §1
# [17] = target: Gal(b1-4)GlcNAc(b1-3)Gal(b1-4)GlcNAc(b1-3)Gal(b1-4)GlcNAc(b1-3)Gal(b1-4)GlcNAc(b1-3)Gal(b1-4)GlcNAc(b1-2)[Gal(b1-4)GlcNAc(b1-3)Gal(b1-4)GlcNAc(b1-3)Gal(b1-4)GlcNAc(b1-3)Gal(b1-4)GlcNAc(b1-3)Gal(b1-4)GlcNAc(b1-6)]Man(a1-6)[Gal(b1-4)GlcNAc(b1-3)Gal(b1-4)GlcNAc(b1-3)Gal(b1-4)GlcNAc(b1-3)Gal(b1-4)GlcNAc(b1-3)Gal(b1-4)GlcNAc(b1-2)Man(a1-3)]Man(b1-4)GlcNAc(b1-4)[Fuc(a1-6)]GlcNAc
# Method in brief: as §1
# [18] = target: Gal(b1-4)GlcNAc(b1-3)Gal(b1-4)GlcNAc(b1-3)Gal(b1-4)GlcNAc(b1-3)Gal(b1-4)GlcNAc(b1-3)Gal(b1-4)GlcNAc(b1-3)Gal(b1-4)GlcNAc(b1-2)Man(a1-3)[Gal(b1-4)GlcNAc(b1-3)Gal(b1-4)GlcNAc(b1-3)Gal(b1-4)GlcNAc(b1-3)Gal(b1-4)GlcNAc(b1-3)Gal(b1-4)GlcNAc(b1-3)Gal(b1-4)GlcNAc(b1-2)Man(a1-6)]Man(b1-4)GlcNAc(b1-4)GlcNAc
# Method in brief: as §1
# [19] = target: Gal(b1-4)GlcNAc(b1-3)Gal(b1-4)GlcNAc(b1-3)[Gal(b1-4)GlcNAc(b1-3)Gal(b1-4)GlcNAc(b1-6)]GalNAc
# Method in brief: as §1
# Gal3S(b1-4)Glc = target: Gal3S(b1-4)Glc
# Method in brief: as §1
# GalNAc(b1-3)Gal = target: GalNAc(b1-3)Gal
# Method in brief: as §1
# GalNAc(b1-4)GlcNAc6S = target: GalNAc(b1-4)GlcNAc6S
# Method in brief: as §1
# [20] = target: Glc(a1-6)Glc(a1-6)Glc(a1-6)Glc
# Method in brief: as §1
# [21] = target: GlcNAc(b1-2)Man(a1-3)[GlcNAc(b1-2)Man(a1-6)]Man(b1-4)GlcNAc(b1-4)GlcNAc
# Method in brief: as §1
# GlcNAc(b1-3)Gal = target: GlcNAc(b1-3)Gal
# Method in brief: as §1
# [22] = target: GlcNAc(b1-3)Gal(b1-4)GlcNAc(b1-3)Gal(b1-4)GlcNAc(b1-2)Man(a1-3)[GlcNAc(b1-3)Gal(b1-4)GlcNAc(b1-3)Gal(b1-4)GlcNAc(b1-2)Man(a1-6)]Man(b1-4)GlcNAc(b1-4)GlcNAc
# Method in brief: as §1
# [23] = target: GlcNAc(b1-3)Gal(b1-4)GlcNAc(b1-3)Gal(b1-4)GlcNAc(b1-3)Gal(b1-4)GlcNAc(b1-3)Gal(b1-4)GlcNAc(b1-2)Man(a1-3)[GlcNAc(b1-3)Gal(b1-4)GlcNAc(b1-3)Gal(b1-4)GlcNAc(b1-3)Gal(b1-4)GlcNAc(b1-3)Gal(b1-4)GlcNAc(b1-2)Man(a1-6)]Man(b1-4)GlcNAc(b1-4)GlcNAc
# Method in brief: as §1
# [24] = target: GlcNAc(b1-3)Gal(b1-4)GlcNAc(b1-3)Gal(b1-4)GlcNAc(b1-3)Gal(b1-4)GlcNAc(b1-3)Gal(b1-4)GlcNAc(b1-2)[GlcNAc(b1-3)Gal(b1-4)GlcNAc(b1-3)Gal(b1-4)GlcNAc(b1-3)Gal(b1-4)GlcNAc(b1-3)Gal(b1-4)GlcNAc(b1-6)]Man(a1-6)[GlcNAc(b1-3)Gal(b1-4)GlcNAc(b1-3)Gal(b1-4)GlcNAc(b1-3)Gal(b1-4)GlcNAc(b1-3)Gal(b1-4)GlcNAc(b1-2)Man(a1-3)]Man(b1-4)GlcNAc(b1-4)[Fuc(a1-6)]GlcNAc
# Method in brief: as §1
# Kdn(a2-3)Gal(b1-3)GalNAc = target: Kdn(a2-3)Gal(b1-3)GalNAc
# Method in brief: as §1
# Man(a1-3)[Man(a1-6)]Man = target: Man(a1-3)[Man(a1-6)]Man
# Method in brief: as §1
# [25] = target: Neu5Ac(a2-3)Gal(b1-3)[Neu5Ac(a2-6)]GalNAc
# Method in brief: as §1
# [26] = target: Neu5Ac(a2-3)Gal(b1-4)[Fuc(a1-3)]GlcNAc(b1-6)[Neu5Ac(a2-3)Gal(b1-3)]GalNAc
# Method in brief: as §1
# [27] = target: Neu5Ac(a2-3)GalNAc(b1-4)GlcNAc
# Method in brief: as §1
# [28] = target: Neu5Ac(a2-6)Gal(b1-4)GlcNAc(b1-2)Man(a1-3)[Neu5Ac(a2-6)Gal(b1-4)GlcNAc(b1-2)Man(a1-6)]Man(b1-4)GlcNAc(b1-4)[Fuc(a1-6)]GlcNAc
# Method in brief: as §1
# [29] = target: Neu5Ac(a2-6)Gal(b1-4)GlcNAc(b1-3)Gal(b1-4)GlcNAc
# Method in brief: as §1
# [30] = target: Neu5Ac(a2-6)Gal(b1-4)GlcNAc(b1-6)GalNAc
# Method in brief: as §1
# [31] = target: Neu5Ac(a2-6)Gal(b1-4)GlcNAc(b1-6)[Gal(b1-3)]GalNAc
# Method in brief: as §1
# Neu5Gc(a2-3)Gal(b1-4)Glc = target: Neu5Gc(a2-3)Gal(b1-4)Glc
# Method in brief: as §1
# [32] = target: Neu5Gc(a2-6)Gal(b1-4)GlcNAc
# Method in brief: as §1
# [33] = target: Neu5Gc(a2-8)Neu5Gc(a2-3)Gal(b1-4)GlcNAc(b1-3)Gal(b1-4)GlcNAc
# Method in brief: as §1
binder,measurement,setting,value
B1,glycan array binding signal (z-score),[1],-0.208
same,glycan array binding signal (z-score),[2],-0.2
same,glycan array binding signal (z-score),[3],-0.204
same,glycan array binding signal (z-score),[4],-0.206
same,glycan array binding signal (z-score),[5],-0.207
same,glycan array binding signal (z-score),[6],-0.209
same,glycan array binding signal (z-score),[7],-0.208
same,glycan array binding signal (z-score),[8],-0.124
same,glycan array binding signal (z-score),[9],-0.205
same,glycan array binding signal (z-score),[10],5.23
same,glycan array binding signal (z-score),[11],5.29
same,glycan array binding signal (z-score),[12],5.88
same,glycan array binding signal (z-score),[13],6.24
same,glycan array binding signal (z-score),[14],6.23
same,glycan array binding signal (z-score),[15],5.44
same,glycan array binding signal (z-score),[16],6.16
same,glycan array binding signal (z-score),[17],6.2
same,glycan array binding signal (z-score),[18],5.13
same,glycan array binding signal (z-score),[19],0.034
same,glycan array binding signal (z-score),Gal3S(b1-4)Glc,-0.196
same,glycan array binding signal (z-score),GalNAc(b1-3)Gal,-0.207
same,glycan array binding signal (z-score),GalNAc(b1-4)GlcNAc6S,-0.203
same,glycan array binding signal (z-score),[20],-0.207
same,glycan array binding signal (z-score),[21],-0.205
same,glycan array binding signal (z-score),GlcNAc(b1-3)Gal,-0.195
same,glycan array binding signal (z-score),[22],0.937
same,glycan array binding signal (z-score),[23],5.26
same,glycan array binding signal (z-score),[24],7.09
same,glycan array binding signal (z-score),Kdn(a2-3)Gal(b1-3)GalNAc,-0.201
same,glycan array binding signal (z-score),Man(a1-3)[Man(a1-6)]Man,-0.2
same,glycan array binding signal (z-score),[25],-0.208
same,glycan array binding signal (z-score),[26],-0.203
same,glycan array binding signal (z-score),[27],-0.213
same,glycan array binding signal (z-score),[28],-0.208
same,glycan array binding signal (z-score),[29],-0.079
same,glycan array binding signal (z-score),[30],-0.203
same,glycan array binding signal (z-score),[31],-0.194
same,glycan array binding signal (z-score),Neu5Gc(a2-3)Gal(b1-4)Glc,-0.205
same,glycan array binding signal (z-score),[32],-0.206
same,glycan array binding signal (z-score),[33],-0.196
